Measured values published in PubChem BioAssay AID588819 (The Scripps Research Institute Molecular Screening Center, 2011).
The campaign covered roughly 360,000 compounds. About 320 (0.089%) were called active. For the sample, actives were picked, then their nearest neighbours and some compounds at random. A number with no mark means an inactive call. Cut-off read from the data, not from the text of the source: active = activation above about 19% (passing the limit was not always enough); inactive = the rest.

The molecules below were run against Muscarinic acetylcholine receptor M1 (Homo sapiens) (UniProt P11229) (assay: CHRM1 PAMs potentiating acetylcholine calcium signal – CHO-K1 cells, Fluo-8 calcium fluorescence, 1536-well, primary screen (AID 588819)). Settings: CHO-K1 hM1, Fluo-8 calcium fluorescence, ACh EC20; at 3 µM; active compounds read high; 0% = ACh EC20, 100% = maximal ACh.
Muscarinic acetylcholine receptor M1 (Homo sapiens), sequence (P11229 whole entry, looked up): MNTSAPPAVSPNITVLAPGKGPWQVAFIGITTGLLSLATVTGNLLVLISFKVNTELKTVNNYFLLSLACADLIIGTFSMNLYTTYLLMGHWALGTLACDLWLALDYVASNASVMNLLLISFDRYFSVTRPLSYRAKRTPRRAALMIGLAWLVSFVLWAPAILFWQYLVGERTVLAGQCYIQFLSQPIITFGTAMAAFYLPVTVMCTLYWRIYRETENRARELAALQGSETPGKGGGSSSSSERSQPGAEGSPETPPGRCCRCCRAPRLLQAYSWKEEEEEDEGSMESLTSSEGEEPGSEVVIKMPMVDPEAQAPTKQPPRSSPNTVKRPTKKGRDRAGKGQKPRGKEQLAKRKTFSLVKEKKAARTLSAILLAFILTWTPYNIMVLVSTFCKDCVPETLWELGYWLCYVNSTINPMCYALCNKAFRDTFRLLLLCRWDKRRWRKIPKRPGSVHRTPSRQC

Structure (SMILES)	activation
CCC(C)[C@H](NC(=O)N1CCn2c1nc1ccccc12)C(=O)NCc1ccc(OC)cc1 (some centres not stated)	0.16%
O=C(O)CN1C(=O)CC(Cc2ccccc2)C1=O (configuration not stated)	11.7%
CC(C)N1CCC(N2CCN(Cc3cccnc3)CC2CCO)CC1 (configuration not stated)	7.42%
Cc1ccc(NC(=O)CSc2nn3c(=O)c(C)nnc3s2)cc1Cl	10.6%
COC(=O)c1ccc2ccccc2c1OC1OC(CO)C(O)C(O)C1NC(C)=O (configuration not stated)	9.3%
Cc1c(Cl)cnc(NC(=O)COC(=O)C2CCCC2)c1Cl	4.9%
CN(C)c1ccnc2sc3c(=O)n(Cc4ccccc4)cnc3c12	23.4% (active)
CC(C)CCn1cnc2c1c(=O)n(CC(=O)NC(N)=O)c(=O)n2Cc1ccccc1	30.3% (active)
CNC(=O)c1nnc(Cc2ccc(Cl)cc2)o1	5.02%
CC(NC(=O)C(C)(C)C)C(c1cccs1)N1CCN(Cc2ccccc2)CC1 (configuration not stated)	-8.56%
COCCn1c(SCC(=O)Nc2ccccc2F)nc2c(c1=O)SCC2	7.02%
CCOC(=O)C1CCN(C(=O)c2oc3ccc(S(=O)(=O)N4CCCCCC4)cc3c2C)CC1	1.16%
Cc1ccc(C(O)P(=O)(OC(C)C)c2ccc(N(C)C)cc2)cc1 (configuration not stated)	9.51%
Nc1nnnn1/N=C/c1cc([N+](=O)[O-])ccc1O	26.2% (active)
Nc1ncnc2c1ncn2[C@@H]1O[C@H](CNC(=O)[C@H](N)Cc2cccnc2)[C@@H](O)[C@H]1O	2.46%
O=C(Cn1cnc2ccccc2c1=O)NCC1COc2ccccc2O1 (configuration not stated)	3.11%
CCc1ccc(NC(=O)CC2C(=O)NCCN2C(=S)Nc2ccccc2)cc1 (configuration not stated)	7.43%
CC(=O)c1cccc(NC(=O)C2CCCN2S(=O)(=O)c2cccc3nsnc23)c1 (configuration not stated)	-0.71%
CCOCc1nnc(NC(=O)CSc2ccc(C)cc2)s1	3.8%
CCCCN(C)c1ccc([N+](=O)[O-])cc1	-3.31%
CSc1nc(C)cc(SC(C(C)=O)C(=O)Nc2ccccc2)n1 (configuration not stated)	23.1% (active)
O=C(NCc1csc(-c2cccs2)n1)C1CC1	9.22%
CSc1ccc(S(=O)(=O)NCC(=O)OCC(=O)NC2(C#N)CCCCC2)cc1[N+](=O)[O-]	3.7%
Cc1ccc(N2C(=O)c3ccccc3C2(O)c2ncc[nH]2)cc1 (configuration not stated)	8.87%
COc1ccc(-n2nc3c(c2NC(=O)c2ccc(N4C(=O)CCC4=O)cc2)CSC3)cc1	1.99%
CC(=O)c1ccc(S(=O)(=O)Nc2ccc(-c3ccc4nncn4n3)cc2)cc1	7.59%

Structure (SMILES)	activation
COc1ccc(Cl)cc1NC(=O)COc1ccc2c(c1)OCO2	7.62%
COc1ccc(C)cc1NC(=O)CN(C)S(=O)(=O)c1ccc2c(c1)n(C)c(=O)c(=O)n2C	11.7%
O=c1[nH]c(CN2CCN(S(=O)(=O)c3ccc4c(c3)OCCO4)CC2)nc2sc3c(c12)CCCC3	12.9%
O=C(Nc1ccc(F)cc1F)N1CCCN(CCOc2ccccc2)CC1	5.19%
O=C(CSc1ccccc1)Nc1nnc(/C=C/c2ccccc2)s1	32.8% (active)
Cc1cccc(Nc2ccccc2C(=O)NCc2ccco2)c1C	-3.33%
O=C(/C=C/c1ccccc1)Nc1nnc(SCC(=O)c2ccc3ccccc3c2)s1	1.55%
CCCC(=O)Nc1nnc(-c2ccccc2)o1	28.9% (active)
O=C(NNS(=O)(=O)c1c(F)cc(F)c(Cl)c1F)C12CC3CC(CC(C3)C1)C2	-10.7%
COC(=O)c1ccc2nc(-c3ccc(Cl)cc3)c(Cc3cccc(F)c3)n2c1	-0.44%
COc1cc(NC(=S)N2CCCC(C)C2)c(OC)cc1Cl (configuration not stated)	4.79%
CSCCC(NC(=O)c1ccco1)C(=O)OCC(=O)Nc1ncc(Cl)c(C)c1Cl (configuration not stated)	20.9% (active)
CCn1c(SC(C)C(=O)Nc2ccc(N3CCOCC3)cc2)nnc1-c1ccco1 (configuration not stated)	5.42%
COc1ccc(CN2CC[C@H]3C=CC[C@@H](C(=O)N4CCOCC4)[C@H]3C2=O)cc1OC	1.94%
Cc1cccc(C)c1NC(=O)C1(N(C(=O)c2ccccn2)c2ccc(O)cc2)CCCCC1	-1.06%
CCCSC(=S)NC1CCS(=O)(=O)C1 (configuration not stated)	0.86%
CCC(=O)N1CCCC1(C)C(=O)Nc1ccc2c(c1)CCN2C(C)=O (configuration not stated)	8.84%
NC(=O)C1CCN(Cc2nc3c(Br)cc(Br)cc3c(=O)[nH]2)CC1	8.06%
CCCn1nc(C(=O)OCc2nc(N)nc(Nc3ccccc3C)n2)c2ccccc2c1=O	11.4%
CCOCCOC(=O)C1=C(C)NC(=O)NC1c1ccc2c(c1)OCO2 (configuration not stated)	6.2%
O=C(N/N=C/C=C/c1ccco1)c1cccs1	8.09%
CCOc1ccc2ccccc2c1/C=N/NC(=O)c1c(C)cc(C)[nH]c1=O	7.97%
CCOC(=O)N1CCN(C(=O)C2CC(c3ccc(F)cc3)=NO2)CC1 (configuration not stated)	-1.27%
CC(C)c1ccc2c(c1)c(SC(C)(C)C)c(CC(C)(C)C(=O)O)n2Cc1ccc(Cl)cc1	-0.45%
Cc1ccc(N2CC(C(=O)Nc3cc(Cl)ccc3-n3cncn3)CC2=O)cc1 (configuration not stated)	8.82%
CCC(C)NCCOCCOc1ccc(Br)cc1C (configuration not stated)	-26.7%

Structure (SMILES)	activation
CCOc1ccc(N2CC(C(=O)N/N=C/c3sccc3C)CC2=O)cc1 (configuration not stated)	1.58%
COc1ccc(CCNC(=O)C2CCCN(Cc3nc(-c4cccc(Cl)c4)oc3C)C2)cc1OC (configuration not stated)	4.43%
CCOc1ccc(-n2c(N)c(C(=O)NCC3CCCO3)sc2=S)cc1 (configuration not stated)	1.21%
CCN(CC)C(=O)CSc1ncnc2c1cnn2-c1ccccc1	1.79%
O=C(O)C1CCN1C1CCCCC1 (configuration not stated)	3.48%
CCc1cccc(C)c1NS(=O)(=O)c1c(C)nc2sccn2c1=O	4.98%
CSc1ccc(CNCCN2CCOCC2)cc1	-5.22%
COc1ccc(S(=O)(=O)N2CCN(C(=O)c3cc(C)oc3C)CC2)cc1	10.8%
Oc1cccc(C2c3[nH]c4ccccc4c3CCN2Cc2cnn(-c3ccccc3)c2)c1 (configuration not stated)	-6.09%
CC(=NNC(=O)c1ccncc1)c1ccc(Cl)c(Cl)c1	-2.62%
CS(=O)(=O)N(CC(=O)NC1CCCC1)Cc1ccc(F)cc1	0.34%
COc1ccccc1C(=O)Nc1nc2nc(-c3ccccc3)cc(=O)n2[nH]1	10.9%
O=c1c2c(ncn1Cc1ccccc1)nc1n2CCC1	7.79%
Cc1ccccc1CSCCNC(=O)c1ccc(Cl)c(S(=O)(=O)N2CCOCC2)c1	-5.71%
COC(=O)c1ccc2nc(C3CCCCC3)c(Cc3cccc(F)c3)n2c1	27% (active)
COC(=O)c1ccc2nc(-c3ccc(OC)c(OC)c3)c(Cc3ccccc3)n2c1	2.75%
CCn1c(-c2cccnc2Cl)nc2cc(C)c(C)cc21	2.37%
CCCC(C)NC(=O)C1CCN(C(=O)C2CC(=O)N(c3ccc(C)cc3)C2)CC1 (configuration not stated)	14.6%
O=C(c1ccc(F)cc1)N1CCCC(c2nc(-c3cccs3)no2)C1 (configuration not stated)	6.3%
Cc1nn(Cc2ccccc2)c(C)c1C(=O)NCCCN1CCCC1=O	3.09%
O=C(Cc1ccccc1)NCC1OCCc2ccccc21 (configuration not stated)	-5.39%
Cc1ccc(N(Cc2ccc(C(=O)Nc3ccccc3C(=O)NCc3ccco3)cc2)S(C)(=O)=O)cc1C	-6.42%
O=C(Nc1ccccc1C(=O)NCCCn1ccnc1)c1ccc(Cl)cc1Cl	7.21%
CCCn1c(=O)c2c(C(F)(F)F)cc(-c3cccs3)nc2n(CCC)c1=O	1.78%
Cc1ccc(S(=O)(=O)N2C3C=CC(C3)C2C(=O)O)cc1 (configuration not stated)	1.95%
